Among the data in PubChem BioAssay (Tox21) are Potency values, retold here.

The nature of test [1]: Nuclear factor erythroid 2-related factor 2/antioxidant responsive element (Nrf2/ARE) small molecule agonists: qHTS cell viability counter screen in human keratinocytes (AID 1919968; active means well fitted curve in the direction sought with a large enough effect in the repeat runs; an effect the other way counts as inactive or inconclusive; further: nearly all actives have a fitted effect of over 55% in size; further: potency means the concentration at half of the fitted maximal effect). In a few lines: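 Parallel cytotoxicity read: KeratinoSens HaCaT cells, compound treatment 23 h, viability by CellTiter-Fluor fluorescence 1 h post-reagent.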
A short description of test [2]: Nuclear factor erythroid 2-related factor 2/antioxidant responsive element (Nrf2/ARE) small molecule agonists: luciferase reporter gene qHTS assay in human keratinocytes (AID 1919969). Further: nearly all actives have a fitted effect of over 35% in size. Further: potency means the concentration at half of the fitted maximal effect.
The target in test [3] is Gonadotropin-releasing hormone receptor (Homo sapiens) (UniProt P30968). In words: Human gonadotropin-releasing hormone receptor (GnRHR) small molecule agonists, calcium flux assay in GnRHR-HEK293 cells (AID 1920063). Further: nearly all actives have a fitted effect of over 35% in size. In a few lines: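 Calcium flux, agonist mode, human GnRHR stably integrated in HEK293; dye 1 h at 37 C before compound; Ex/Em=480/540 kinetic read, 3 min; 15 concentrations, triplicate.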
On the technique in general: Calcium assays in cells follow changes in intracellular calcium, usually with a dye or a luminescent sensor.

Test [4] addresses KiSS-1 receptor (Homo sapiens) (UniProt Q969F8). Briefly: Human kisspeptin (KISS1R) small molecule agonists, calcium flux assay in KISS1R-HEK293 cells (AID 1920064; active means well fitted curve in the direction sought with a large enough effect in the repeat runs; an effect the other way counts as inactive or inconclusive). Summed up: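 Triplicate 15-concentration series were applied to dye-loaded human KISS1R HEK293 cells, and agonist-evoked calcium fluorescence was captured for 3 min.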
Test [5] can be described thus: p53 small molecule agonists, cell-based qHTS assay with human liver microsomes (AID 1963577).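 Further: p53 response element beta-lactamase reporter cells with liver microsomes plus NADPH.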 In a few lines:
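In this qHTS, p53 response-element beta-lactamase cells receive test compound together with a microsome/NADPH activating system (0.5 mg/mL final each) and are incubated 16 h at 37 C before LiveBLAzer fluorescence detection.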
In general terms: qHTS replaces the single test concentration by a dilution series.

The nature of test [6]: p53 small molecule agonists, cell-based qHTS assay: qHTS cell viability counter screen (AID 1963581). Further: nearly all actives have a fitted effect of over 45% in size. Summed up:
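Multiplexed with the reporter read, a CellTiter-Glo step (30 min, room temperature) gauges ATP-based viability of HCT-116 p53RE-bla cells after 16 h compound incubation at 37 C.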

Test [7] in a line: p53 small molecule agonists, cell-based qHTS assay (AID 1963582; active means well fitted activation curve with a large enough effect in the signal ratio in the repeat runs, not every such curve was filed as active; the % refers to the signal ratio). In a few lines:
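Beta-lactamase reporter cells (p53RE-bla) treated with compounds for 16 h at 37 C; FRET substrate, 2 h, room temperature; fluorescence intensity.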

Test [8] addresses 5-hydroxytryptamine receptor 2A (Homo sapiens) (UniProt P28223). Briefly: 5-hydroxytryptamine receptor 2A (HTR2A) small molecule antagonists, cell-based qHTS assay (AID 1963586). Further: nearly all actives have a fitted effect of over 45% in size. In a few lines:
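CHO cells stably expressing human HTR2A were plated for 18 h at 37 C, then loaded with calcium dye for 1 h. Compounds were preincubated 5 min at room temperature before DOI (4 nM solution) was added. Kinetic fluorescence was read for 3 min.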

The target is the same in test [9]. In words: 5-hydroxytryptamine receptor 2A (HTR2A) small molecule agonists, cell-based qHTS assay (AID 1963587). Further: nearly all actives have a fitted effect of over 30% in size. Further: potency means the concentration at half of the fitted maximal effect. Summed up:
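HTR2A-CHO cells, plated 18 h at 37 C/5% CO2, dye-loaded 1 h at 37 C; compounds in DMSO added by pin tool (agonist mode). Intracellular calcium flux read as kinetic fluorescence on FDSS over 2 min at 1 s intervals.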

In test [10] the target is Muscarinic acetylcholine receptor M1 (Homo sapiens) (UniProt P11229). Briefly: Cholinergic receptor muscarinic 1 (CHRM1) small molecule agonists, cell-based qHTS assay (AID 1963589). Further: nearly all actives have a fitted effect of over 35% in size. Summed up:
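qHTS, 15-point titration, 3 independent runs: compounds pin-transferred onto dye-loaded CHRM1-CHO cells (human M1), calcium fluorescence followed every second to detect agonism.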

The nature of test [11]: cAMP Responsive Elements (CRE) small molecule antagonists, cell-based qHTS assay (AID 1963591; active means well fitted inhibition curve with a large enough effect in the signal ratio in the repeat runs, not every such curve was filed as active; the % refers to the signal ratio). In a few lines:
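Fluorescence intensity from cleaved LiveBLAzer B/G substrate (2 h, room temperature) quantified CRE-bla activity in HEK 293T cells exposed 3 h to compound with 0.25 uM final NKH477.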

Test [12] is described as follows: p53 small molecule agonists, cell-based qHTS assay with human liver microsomes: qHTS cell viability counter screen (AID 1963579). Further: nearly all actives have a fitted effect of over 45% in size. Summed up:
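Metabolically activated exposure: compounds, human liver microsomes and NADPH (0.5 mg/mL final apiece) were added to p53RE-bla cells seeded 5 h earlier, left 16 h at 37 C, and then assessed for viability by CellTiter-Glo luminescence.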

Test [13] can be described thus: p53 small molecule agonists, cell-based qHTS assay with rat liver microsomes: qHTS cell viability counter screen (AID 1963580). Further: nearly all actives have a fitted effect of over 45% in size. Summed up: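 Counter screen for cytotoxicity under metabolic activation: rat liver microsomes and NADPH, 0.5 mg/mL final each, added with compounds to p53RE-bla HCT-116 cells; 16 h at 37 C, then ATP luminescence read.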
Test [14] deals with Muscarinic acetylcholine receptor M1 (Homo sapiens) (UniProt P11229). In words: Cholinergic receptor muscarinic 1 (CHRM1) small molecule antagonists, cell-based qHTS assay (AID 1963588). Further: nearly all actives have a fitted effect of over 40% in size. In a few lines: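 Compounds were tested at 15 concentrations in three independent runs. Dye-loaded CHRM1-CHO cells were exposed 5 min at room temperature before stimulation by acetylcholine added at 50nM. Intracellular calcium was read kinetically on FDSS for 3 min.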

Test [15] addresses Beta-2 adrenergic receptor (Homo sapiens) (UniProt P07550). Briefly: Adrenergic beta2 receptor (ADRB2) small molecule antagonists, cell-based qHTS assay (AID 1963592). Further: nearly all actives have a fitted effect of over 50% in size. Further: potency means the concentration at half of the fitted maximal effect. Summed up:
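Assay format: CHO-ADRB2 cells, 18-20hr seeding at 37C/5% CO2, then compound plus 1nM isoproterenol agonist mix for 0.5hr RT. Homogeneous time-resolved fluorescence cAMP detection after 1hr, expressed as 665/615 nm ratio.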

Test [16] has as its target D(2) dopamine receptor (Homo sapiens) (UniProt P14416). Briefly: Dopamine D2 receptor (DRD2) small molecule agonists, cell-based qHTS assay (AID 1963594). Further: nearly all actives have a fitted effect of over 35% in size. Summed up:
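HEK293 cells stably expressing DRD2 were cultured 24 h at 37 C, then given Ro20-1724 (0.1 mM final) and compounds for 10 min at room temperature. NKH477 (200nM) was then added for 30 min. cAMP was read by HTRF.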

The target is the same in test [17]. In words: Dopamine D2 receptor (DRD2) small molecule antagonists, cell-based qHTS assay (AID 1963595; active means well fitted inhibition curve with a large enough effect in the signal ratio in the repeat runs, with a control signal flat; the % refers to the signal ratio). Summed up: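 HEK293 cells stably expressing DRD2 were preincubated with 0.1 mM Ro20-1724, then with compound for 10 min at room temperature. Cells were stimulated with 200 nM NKH477 plus 12 nM quinpirole for 30 min, and cAMP was read by HTRF.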
Test [18] can be described thus: cAMP Responsive Elements (CRE) small molecule agonists, cell-based qHTS assay (AID 1963590). In a few lines: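 Quantitative HTS for CRE agonists: HEK 293T CRE-bla cells, overnight plating, 3 h compound incubation at 37 C/5% CO2, then 2 h room-temperature LiveBLAzer B/G FRET substrate loading.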
Test [19] can be described thus: G protein-coupled receptor (GPCR) small molecule agonists, calcium flux assay: HEK293 wild type cell line counter screen (AID 1920065). Summed up: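 Non-specific calcium responders were flagged by adding DMSO-dissolved compounds to dye-loaded cells and reading 480/540 nm fluorescence each second for 3 min; ATP served as positive control.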
Test [20] in a line: p53 small molecule agonists, cell-based qHTS assay with rat liver microsomes (AID 1963578). Summed up:
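Agonist mode in p53RE-bla reporter cells, with compounds co-incubated 16 h at 37 C alongside 0.5 mg/mL rat liver microsomes and 0.5 mg/mL NADPH (final), followed by a 2 h LiveBLAzer detection step.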

Inconclusive results are not listed. Activity calls are given as the source filed them. Unless noted, the call rests on the fitted dose curve.

5-hydroxytryptamine receptor 2A (Homo sapiens), sequence (P28223 whole entry, looked up): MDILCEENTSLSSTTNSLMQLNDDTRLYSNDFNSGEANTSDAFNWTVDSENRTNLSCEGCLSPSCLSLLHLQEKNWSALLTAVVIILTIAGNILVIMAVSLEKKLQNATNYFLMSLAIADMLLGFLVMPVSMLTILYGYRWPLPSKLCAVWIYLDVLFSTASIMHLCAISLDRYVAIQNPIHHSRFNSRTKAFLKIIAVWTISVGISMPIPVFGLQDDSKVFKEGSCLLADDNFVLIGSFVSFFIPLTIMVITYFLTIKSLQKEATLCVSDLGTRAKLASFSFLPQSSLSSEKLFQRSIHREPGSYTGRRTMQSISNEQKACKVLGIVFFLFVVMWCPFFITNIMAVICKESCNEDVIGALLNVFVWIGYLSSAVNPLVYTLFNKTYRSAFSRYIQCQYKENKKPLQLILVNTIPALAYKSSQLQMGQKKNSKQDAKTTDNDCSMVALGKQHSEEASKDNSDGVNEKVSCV
Muscarinic acetylcholine receptor M1 (Homo sapiens), sequence (P11229 whole entry, looked up): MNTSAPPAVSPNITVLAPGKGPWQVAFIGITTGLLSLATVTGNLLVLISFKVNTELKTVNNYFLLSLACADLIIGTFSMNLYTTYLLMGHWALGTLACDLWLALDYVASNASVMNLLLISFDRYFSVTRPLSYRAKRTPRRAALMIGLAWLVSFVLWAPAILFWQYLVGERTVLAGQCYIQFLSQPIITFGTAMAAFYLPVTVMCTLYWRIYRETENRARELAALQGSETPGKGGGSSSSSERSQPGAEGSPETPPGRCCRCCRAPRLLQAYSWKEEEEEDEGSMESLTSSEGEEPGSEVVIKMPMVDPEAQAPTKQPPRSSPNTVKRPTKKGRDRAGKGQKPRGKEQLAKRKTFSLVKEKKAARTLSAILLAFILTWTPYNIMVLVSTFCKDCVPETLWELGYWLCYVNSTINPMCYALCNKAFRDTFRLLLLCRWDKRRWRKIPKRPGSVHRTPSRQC
Beta-2 adrenergic receptor (Homo sapiens), sequence (P07550 whole entry, looked up): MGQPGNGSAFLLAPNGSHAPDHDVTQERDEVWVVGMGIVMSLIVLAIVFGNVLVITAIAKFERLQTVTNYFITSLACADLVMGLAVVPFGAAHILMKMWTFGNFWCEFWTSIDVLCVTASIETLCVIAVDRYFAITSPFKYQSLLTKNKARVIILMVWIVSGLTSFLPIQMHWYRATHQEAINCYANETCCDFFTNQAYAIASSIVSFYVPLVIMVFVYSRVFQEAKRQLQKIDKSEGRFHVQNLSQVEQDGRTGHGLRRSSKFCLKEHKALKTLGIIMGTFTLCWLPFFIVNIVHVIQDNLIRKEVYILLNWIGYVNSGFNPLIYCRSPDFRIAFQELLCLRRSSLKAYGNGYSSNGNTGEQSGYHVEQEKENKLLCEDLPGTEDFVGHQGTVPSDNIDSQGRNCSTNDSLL
Gonadotropin-releasing hormone receptor (Homo sapiens), sequence (P30968 whole entry, looked up): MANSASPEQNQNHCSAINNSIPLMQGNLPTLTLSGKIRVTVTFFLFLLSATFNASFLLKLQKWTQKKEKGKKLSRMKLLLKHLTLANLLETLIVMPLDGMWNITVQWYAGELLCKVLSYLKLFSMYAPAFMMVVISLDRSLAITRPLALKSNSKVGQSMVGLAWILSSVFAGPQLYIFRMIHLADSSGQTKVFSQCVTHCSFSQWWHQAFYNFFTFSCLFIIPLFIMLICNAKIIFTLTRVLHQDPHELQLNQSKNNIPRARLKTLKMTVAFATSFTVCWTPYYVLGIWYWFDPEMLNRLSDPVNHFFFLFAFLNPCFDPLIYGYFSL
D(2) dopamine receptor (Homo sapiens), sequence (P14416 whole entry, looked up): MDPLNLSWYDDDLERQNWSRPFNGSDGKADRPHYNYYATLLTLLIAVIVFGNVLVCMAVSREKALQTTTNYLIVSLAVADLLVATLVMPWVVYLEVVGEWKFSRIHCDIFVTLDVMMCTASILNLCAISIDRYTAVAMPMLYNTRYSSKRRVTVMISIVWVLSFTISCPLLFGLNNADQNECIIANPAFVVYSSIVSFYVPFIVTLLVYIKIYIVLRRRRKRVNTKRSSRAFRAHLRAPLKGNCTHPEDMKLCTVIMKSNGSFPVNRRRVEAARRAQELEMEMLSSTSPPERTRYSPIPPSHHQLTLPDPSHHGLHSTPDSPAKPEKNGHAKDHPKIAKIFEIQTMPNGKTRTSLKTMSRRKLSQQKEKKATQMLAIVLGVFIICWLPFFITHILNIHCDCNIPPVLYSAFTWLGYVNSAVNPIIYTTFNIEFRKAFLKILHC
KiSS-1 receptor (Homo sapiens), sequence (Q969F8 whole entry, looked up): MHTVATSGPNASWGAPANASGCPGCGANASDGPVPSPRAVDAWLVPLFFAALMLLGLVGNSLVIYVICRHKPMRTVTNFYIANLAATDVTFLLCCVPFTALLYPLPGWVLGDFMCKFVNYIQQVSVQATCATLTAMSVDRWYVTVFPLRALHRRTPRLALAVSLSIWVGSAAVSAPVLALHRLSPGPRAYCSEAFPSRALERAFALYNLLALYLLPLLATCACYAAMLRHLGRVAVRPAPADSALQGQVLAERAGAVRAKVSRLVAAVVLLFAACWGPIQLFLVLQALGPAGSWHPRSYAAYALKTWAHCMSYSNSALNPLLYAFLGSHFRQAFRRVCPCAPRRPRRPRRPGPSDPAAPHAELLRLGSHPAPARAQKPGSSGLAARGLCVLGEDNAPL

In the case of `CN(C)c1ccc(N)cc1`, the Potency was 29.9 µM (active) in [1] and 8.42 µM (active) in test [2]. Besides, the Potency result in test [3], in test [4], in test [5], in [6], in [7] and in [8] was “inactive” in each case. In addition, the Potency entry in [9], in test [10] and in [11] was “inactive” in each case.
On to `CCOP(=S)(OCC)Oc1cc(C)nc(N(CC)CC)n1`, for which the Potency result in [1], in test [2], in test [3], in test [4], in [12] and in test [13] was “inactive” in each case. In addition, the Potency entry in test [6], in test [7], in [9], in test [14], in test [10] and in test [15] was “inactive” in each case. Also, the Potency result in test [16] and in [17] was “inactive” each time.
With `C[C@]12CC[C@@H]3c4ccc(OC(=O)N(CCCl)CCCl)cc4CC[C@H]3[C@@H]1CC[C@@H]2O`, the Potency entry in test [1], in [2], in test [3], in [4], in [12] and in [13] was “inactive” each time. Moreover, the Potency entry in test [6], in test [8], in [9], in test [14], in [10] and in [18] was “inactive” throughout. For the same compound, the Potency result in test [11], in test [15], in test [16] and in test [17] was “inactive” each time.
In the case of `COc1nn(CSP(=S)(OC)OC)c(=O)s1`, the Potency entry in [1], in test [3], in test [4], in [19], in test [8] and in test [9] was “inactive” in each case. Moreover, the Potency entry in test [10] and in [15] was “inactive” throughout. In addition, the Potency in test [2] is 68.6 µM (active).
Turning to `CCN(CC)C(C)C(=O)c1ccccc1` (centres undefined), the Potency entry in test [1], in test [2], in test [3], in [4], in test [19] and in [6] was “inactive” each time. For the same compound, the Potency entry in [9], in test [14], in [10], in test [18], in test [11] and in test [15] was “inactive” each time. The Potency result in [17] is “inactive”.
On to `CNC(=O)Oc1cc(C)c(SC)c(C)c1`, for which the Potency entry in test [1], in test [2], in test [3], in [4], in test [19] and in test [6] was “inactive” each time. In addition, the Potency entry in [7], in [9], in test [14], in [18], in [11] and in test [15] was “inactive” each time. Further, the Potency result in test [16] and in test [17] was “inactive” in each case.
Take `O=S1(=O)OCCO1`: the Potency entry in test [1], in test [2], in [3], in [4], in test [5] and in [20] was “inactive” in each case. The Potency result in [12], in test [13], in test [6], in test [7], in test [9] and in test [14] was “inactive” in each case. The Potency result in [10], in test [18], in test [11], in test [15] and in test [17] was “inactive” each time.
For `CCOP(=S)(OCC)Oc1ccc(S(C)=O)cc1` (centres undefined), the Potency entry in test [1], in test [2], in [3], in [4], in test [19] and in test [6] was “inactive” each time. Further, the Potency result in test [8], in test [9], in test [14], in test [10], in [18] and in test [11] was “inactive” throughout. Also, the Potency entry in [15], in test [16] and in test [17] was “inactive” each time.
As to `Clc1cccc(SC2CCNCC2)n1`, the Potency result in [1], in test [2], in test [3], in [4], in test [19] and in test [10] was “inactive” throughout. The Potency result in test [18], in test [11], in [16] and in test [17] was “inactive” in each case. For the same compound, the Potency in [9] is 0.0849 µM (active); in test [15], 15 µM (active).
Consider `Brc1ccccc1`, for which the Potency entry in test [1], in [2], in [3], in test [4], in [5] and in [20] was “inactive” throughout. The Potency entry in test [12], in [6], in [18], in test [11], in test [15] and in test [16] was “inactive” throughout. The Potency entry in test [17] is “inactive”.
